SMN2 splice enh: SMN2 splice variant enhancement; HEK293 SMN2-luciferase splicing reporter, luminescence, 30-36 h; Potency, µM (series often up to 46.1 µM), for the others: top-dose activity change, positive = activation, actives largely listed as activators; hit rate 2.8% among 210,000; also: % of control where 0% means no effect; nearly all actives have a fitted effect of over 55% in size
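HEK293 cells carry an SMN2 […]–luciferase reporter in which exon 7 inclusion puts luciferase in frame. Cells were plated 10-12 h before compound addition, then incubated 30-36 h at 37C. ONE-Glo luminescence was read; sodium butyrate at 4.5 mM final served as control.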
ELG1 genotox: induces genotoxicity in HEK293T cells with luciferase-tagged ELG1 | HEK293T ELG1-luciferase reporter, luminescence, 16 h | Potency, µM (highest dose often 46 µM), without a hit: top-dose activity change, positive = activation, actives largely listed as activators | hit rate 1.3% among 330,000 | AID 504466; also: % of control where 0% means no effect; nearly all actives have a fitted effect of over 60% in size
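ELG1-luciferase HEK293T cells, 2,000/well; compound pinned in; 16 hr, 37 °C, 5% CO2; ONE-Glo, 30 min RT; luminescence on CCD imager.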
NPC1 prom act: activators of NPC1 promoter; Huh7 NPC1 promoter luciferase reporter, 24 h; Potency, µM (highest dose often 9.22 µM), inactives show top-dose activation, actives largely listed as activators; hit rate 2.4% among 320,000; AID 485313; also: % of control where 0% means no effect; nearly all actives have a fitted effect of over 60% in size
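Huh7 reporter cells (NPC1 promoter driving luciferase) are dosed with compound for 24 h at 37 °C, 5% CO2; luciferase detection reagent is then added and luminescence measured after 10 min at ambient temperature.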
FLuc modulator: firefly luciferase modulation, counter-screen for miR-21 project | P08659 | purified FLuc, Km substrates, luminescence inhibition | Potency, µM (top dose mostly 57.5 µM), inactives show top-dose activity change, negative = inhibition, usual class: inhibitors | hit rate 6.9% among 360,000 | AID 588342;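 also: plate controls were vehicle for no effect and reference inhibitor for full effect; nearly all actives have a fitted effect of over 55% in size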
Target sequence (P08659 whole entry, looked up): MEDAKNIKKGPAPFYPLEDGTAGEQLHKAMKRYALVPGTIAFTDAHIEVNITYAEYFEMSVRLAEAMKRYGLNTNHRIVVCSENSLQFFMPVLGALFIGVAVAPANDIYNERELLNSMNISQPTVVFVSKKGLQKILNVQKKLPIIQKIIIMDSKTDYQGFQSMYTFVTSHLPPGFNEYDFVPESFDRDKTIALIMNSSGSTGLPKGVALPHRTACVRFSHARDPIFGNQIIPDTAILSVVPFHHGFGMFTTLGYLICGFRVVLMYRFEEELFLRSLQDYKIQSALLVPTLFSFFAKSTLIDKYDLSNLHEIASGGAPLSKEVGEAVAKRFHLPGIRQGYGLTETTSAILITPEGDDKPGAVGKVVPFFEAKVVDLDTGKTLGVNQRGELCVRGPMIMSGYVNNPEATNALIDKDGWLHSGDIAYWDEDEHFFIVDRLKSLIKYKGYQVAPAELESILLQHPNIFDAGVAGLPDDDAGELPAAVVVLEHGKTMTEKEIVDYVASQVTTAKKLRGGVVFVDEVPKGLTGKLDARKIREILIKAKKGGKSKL
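Purified P. pyralis luciferase (10nM final) with 10uM D-luciferin and 10uM ATP (Km levels) in 50mM Tris acetate pH 7.5, 10mM Mg acetate, 0.01% Tween-20, 0.05% BSA; qHTS 6-point titration, ~60 µM downward; luminescence read.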
ELG1 repair inh: ELG1-dependent DNA repair inhibition. HEK293T ELG1-luciferase reporter, luminescence, 16 h; DNA damage induced by 5-fluorouridine. Potency, µM (top dose mostly 46.1 µM), without a hit: at the highest dose activity change, negative = inhibition, most hits filed as inhibitors. hit rate 2.3% among 330,000. AID 504467; also: % is scaled to controls: 0 for no effect and ±100 for the full control effect; nearly all actives have a fitted effect of over 55% in size
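Overnight (16 hr) co-exposure of 2,000 cells/well to 5-fluorouridine and compound at 37 °C preceded detection. Luciferase was quantified via ONE-Glo luminescence; loss of signal denotes inhibition.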
Rab9 prom act: Rab9 promoter activation | Huh7 Rab9 promoter-luciferase reporter, luminescence, 24 h | Potency, µM (top dose mostly 9.22 µM), without a hit: top-dose activation, negative = inhibition, actives largely listed as activators | hit rate 2.8% among 320,000 | AID 485297; also: % of control where 0% means no effect; nearly all actives have a fitted effect of over 60% in size
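Promoter activation is measured as luciferase luminescence in Huh7 cells stably transfected with a Rab9 promoter–luciferase construct, following 24 h compound exposure at 37 °C and 10 min reagent incubation at ambient temperature.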
The depositor's hits bear a star; ? = inconclusive; . = no result shown; [ ] = another dose, or the depositor's remark. The list is not random: actives were taken first. Their share in the collection is about 9.2%. Calls follow the shape of the dose curve; as a rule, active = well fitted curve in the direction sought with a large enough effect; inconclusive = small, poorly fitted or top-dose-only effect, or another doubt; inactive = no such curve, though single readings can be large; an effect the other way counts as inactive or inconclusive. Potency is read from the fitted curve at half-maximal effect.

SMILES	SMN2 splice enh	ELG1 genotox	NPC1 prom act	FLuc modulator	ELG1 repair inh	Rab9 prom act
COc1ccc(/C=N/Nc2nc3ccccc3s2)cc1O	17%	2.3µM*	?	0.24µM*	?	?
Cc1ccc(C(=O)/C=C/Nc2cccc([N+](=O)[O-])c2)o1	14µM*	?	?	5.4µM*	?	3.2µM*
Cc1cc(NC(=O)c2cc(-c3ccc(Br)cc3)on2)nn1Cc1ccc(Cl)cc1	-10%	.	.	-5%	.	.
Cc1ccc(-n2cc(C(=O)c3ccccc3O)cn2)cc1	-42%	?	0.56µM*	0.3µM*	?	?
CC(=O)Nc1cccc(-c2csc(Nc3ccc(C)cn3)n2)c1	2.2µM*	1.8µM*	1µM*	0.43µM*	?	0.89µM*
COc1ccc(OC)c(NC(=O)c2nnn(Cc3ccccc3C)c2N)c1	-30%	8%	1%	2%	11µM*	-9%
COc1cccc(NC(=O)c2nc(SC)ncc2Cl)c1	.	-4%	4%	3%	1%	1%
O=C1OC2(CCCC2)OC(=O)C1=Cc1c[nH]c2ccccc12	.	?	1.1µM*	-5%	?	0.89µM*
Cc1nc2sc(C(=O)Nc3ccc(F)cc3)c(N)c2c(-c2ccc(Br)cc2)c1C(=O)Nc1ccc(Cl)cc1	1%	.	.	-2%	.	.
N/C(=N\OC(=O)C12CC3CC(CC(C3)C1)C2)c1cccnc1	24%	3%	9%	15µM*	19%	7%
COc1ccc(-c2cc(C(=O)OCC(=O)N3CCCC3)c3ccccc3n2)cc1	32%	-2%	15%	6µM*	?	15%
Cc1ccc2c(CC(=O)N(Cc3ccc(N(C)C)cc3)Cc3ccco3)coc2c1C	11%	.	.	-1%	.	.
COc1ccc2c(c1)CCC1C2=NN(/C(C)=C\C(C)=O)C1c1ccc(F)cc1 (stereo not drawn)	15%	?	?	13µM*	-17%	?
N/C(=N\OC(=O)N1CCOCC1)c1ccccc1	-75%	6%	24%	17µM*	19%	27%
COc1ccc2c(c1)CCc1c(-c3noc4c3CCc3cc(OC)ccc3-4)noc1-2	-10%[9.22 µM]	.	.	.	.	.
Cc1ccc(C(=O)c2oc3ccccc3c2N)cc1	13µM*	?	?	17µM*	?	?
Cc1c(NC(=S)NC(=O)c2cc3ccccc3o2)cccc1C(=O)O	.	-2%	4µM*	?	?	1.8µM*
O=C(Nc1ccccc1C(F)(F)F)c1ccc2oc(=O)c(S(=O)(=O)c3ccc(F)cc3)cc2c1	-28%	.	.	-4%	.	.
S=C(Nc1ccc(Cl)c(Cl)c1)NC1CCCCC1	?	-4%	9%	?	?	13%
COC(=O)c1cc2oc(C)cc2n1Cc1cccc(Cl)c1	8%	.	.	-1%	.	.
O=C(C[C@H]1C/C=C\C[C@@H](Cc2ccc(F)cc2)C(=O)O[C@@H](c2ccccc2)CNC1=O)NCCO	.	-5%	.	.	-26%	.
CN(C(=O)COC(=O)/C=C/c1cccs1)c1c(N)n(Cc2ccccc2)c(=O)[nH]c1=O	.	-3%	12%	2%	5%	-4%
Cc1cc(C)c(NC(=O)COC(=O)CCn2c(C)csc2=O)c(C)c1	.	1%	-3%	5%	12%	14%
CNC(=S)Nc1cccc(C(=O)OC)c1	.	18%	3.5µM*	-3%	?	2µM*
Cc1ccc(Cc2nnc(SCC(=O)Nc3ccccc3)n(N)c2=O)cc1	.	5%	2%	6%	1%	0%
CCOc1ccc(NC2SC(=O)N(Cc3ccccc3)C2=O)cc1 (stereo not drawn)	3%	.	.	-12%	.	.
O=C(C1CCCN(S(=O)(=O)c2ccc(F)cc2)C1)N(Cc1cccs1)C1CC1 (stereo not drawn)	-51%	-28%	2%	10%	12µM*	6%
CCC(=O)NC(c1cc(Cl)c2cccnc2c1O)C(C)C (stereo not drawn)	.	11%	-34%	1%	8.2µM*	-30%
CCCCC1(c2ccc(F)cc2)NC(=O)N(CC(=O)Nc2ccc(N3CCOCC3)cc2)C1=O (stereo not drawn)	.	-3%	.	.	-24%	.

High-throughput results (PubChem BioAssay)
